Source: PubChem
Rows were chosen to be rich in hits. Some 2% of all compounds tested hit in one or more screens of this group.
NadD inh: inhibitors of S. aureus NadD, primary screen, biochemical, colorimetric, uHTS; Nicotinate-nucleotide adenylyltransferase NadD (Staphylococcus aureus N315); purified NadD enzyme, colorimetric absorbance read-out; inhibition, % at 20 µM; 360,000 compounds, 0.78% hits; AID 602399, 2012; in the data active = inhibition above about 26%
ARNT TACC3 PPI: disruptors of ARNT/TACC3 protein interaction, primary screen, biochemical, AlphaScreen, single concentration. Transforming acidic coiled-coil-containing protein 3 (Homo sapiens), Q9Y6A5. AlphaScreen His-ARNT PAS-B/GST-TACC3 binding, luminescence; TACC3 fragment carries E629A point mutation. inhibition, % at 9.99 µM. 390,000 compounds, 0.66% hits. AID 623870, 2012;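 active = mean inhibition of replicates at least 50% and at least half of replicates each reaching 50%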;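 also: 0% = complete ARNT plus TACC3 wells and 100% = ARNT alone without TACC3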
DAGLB inh: DAGLB lipase inhibitors, primary screen, biochemical, fluorescence, HTS; Diacylglycerol lipase-beta (Homo sapiens), Q8NCG7; HEK293T DAGLB membrane lysate, EnzChek fluorogenic substrate; inhibition, % at 5.17 µM; 340,000 compounds, 0.059% hits; AID 504411, 2011; in the data active = inhibition above about 34%;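 also: 0% = enzyme with vehicle and 100% = wells lacking enzyme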
Neddylation inh: inhibitors of cullin neddylation, primary screen, biochemical, TR-FRET, uHTS, NAE and Ubc12; inhibition, % at 25 µM; NEDD8-conjugating enzyme Ubc12 (Homo sapiens) + NEDD8-activating enzyme E1 regulatory …; 360,000 compounds, 0.58% hits; AID 651699, 2012; in the data active = inhibition above about 36%
sPLA2-III inh: human group III sPLA2 inhibitors, primary screen, biochemical, QFRET, BODIPY PC-A2 liposome substrate; Group 3 secretory phospholipase A2 (Homo sapiens), Q9NZ20; QFRET BODIPY PC-A2 liposome hydrolysis, fluorescence; inhibition, % at 12.2 µM; 370,000 compounds, 0.56% hits; AID 743126, 2013;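 active = inhibition above mean plus 3 SD of compounds lying within the high and low control bounds, cut at about 19% in these data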;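 also: 0% = median of test compound wells and 100% = no enzyme DMSO wells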
Target sequence (Q9NZ20 whole entry, looked up): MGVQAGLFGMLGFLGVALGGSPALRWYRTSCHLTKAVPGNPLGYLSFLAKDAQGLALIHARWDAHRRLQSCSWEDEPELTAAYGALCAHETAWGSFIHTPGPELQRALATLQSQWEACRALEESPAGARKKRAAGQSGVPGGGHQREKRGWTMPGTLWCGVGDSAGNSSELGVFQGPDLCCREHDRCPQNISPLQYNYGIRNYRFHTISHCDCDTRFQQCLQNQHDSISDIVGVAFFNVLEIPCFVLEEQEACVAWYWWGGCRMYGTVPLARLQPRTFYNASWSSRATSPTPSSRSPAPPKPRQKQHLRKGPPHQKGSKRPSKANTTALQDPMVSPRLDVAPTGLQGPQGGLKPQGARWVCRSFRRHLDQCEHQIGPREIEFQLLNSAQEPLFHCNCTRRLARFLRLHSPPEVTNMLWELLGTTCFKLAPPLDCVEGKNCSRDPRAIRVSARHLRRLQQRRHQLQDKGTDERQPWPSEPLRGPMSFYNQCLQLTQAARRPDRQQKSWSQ
sPLA2 confirm: human group III sPLA2 inhibitors, confirmation, biochemical, QFRET, triplicate; shares compounds with sPLA2-III inh; recombinant hGIII-sPLA2, BODIPY PC-A2 QFRET fluorescence; inhibition, % at 12.2 µM; 2,000 compounds, 34% hits; AID 743280, 2014;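 active = mean inhibition across triplicates above the hit cutoff set in the earlier primary screen, cut at about 19% in these data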;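 also: 0% = enzyme with DMSO and 100% = DMSO wells lacking enzyme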
535nm interf: 535nm fluorescence optical interference, confirmation, artefact control for HGIII-sPLA2 inhibitor project, biochemical, QFRET. shares compounds with sPLA2-III inh. BODIPY FL product fluorescence interference. inhibition, % at 12.2 µM. AID 743282, 2014. 2,000 compounds, 8.5% hits;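 active = average inhibition above the solvent-only control mean plus 3 SD, cut at about 6% in these data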;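 also: 0% = DMSO with substrate plus product and 100% = DMSO with substrate alone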
535nm interf DR: 535nm fluorescence optical interference, dose response, artefact control for HGIII-sPLA2 inhibitor project, biochemical, QFRET; IC50, µM; shares compounds with sPLA2-III inh; 240 tested, under 10 active; BODIPY FL product fluorescence interference, cell-free;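 active = IC50 at or below 10 µM; inactive = IC50 above 10 µM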
* hit, by the source's call; · = no result given.

SMILES | NadD inh | ARNT TACC3 PPI | DAGLB inh | Neddylation inh | sPLA2-III inh | sPLA2 confirm | 535nm interf | others
COc1ccccc1CCNC(=O)c1cc(-c2ccccn2)nc2ccccc12 | -1 | 0 | -2 | -40 | 20* | -7 | -22
COc1cccc(NC(=O)N(C)C[C@@H]2Oc3ncc(C#Cc4ccncc4)cc3C(=O)N([C@H](C)CO)C[C@H]2C)c1 | · | -6 | · | · | · | · | ·
O=C(CSCc1ccccc1Br)NNC(=S)NCc1ccco1 | 6 | -2 | 2 | 3 | 40* | 48* | 8.8*
COc1ccccc1N1CCN(c2ccc([N+](=O)[O-])cc2Cl)CC1 | 3 | 23 | -7 | -37 | 20* | 12 | -9
FC(F)(F)c1cnc(NNC(=S)Nc2cccnc2)c(Cl)c1 | -6 | 31 | 4 | -5 | 20* | 33* | 1 | 535nm interf DR=>122
CC(C)(C)C(=O)NC(=S)Nc1ccc(F)cc1 | -5 | -11 | -5 | 1 | 23* | 11 | -4
Cc1cccc(C(=O)Oc2c(Br)cc(Br)cc2/C=N/NC(=O)c2ccncc2)c1 | -12 | · | -1 | -1 | -3 | · | ·
CCOc1ccc2[nH]c3c(NCCN(CC)CC)ncnc3c2c1 | -1 | 11 | -3 | · | 20* | 2 | -16
C[C@@H]1CCCCO[C@H](CN(C)C)[C@@H](C)CN([C@@H](C)CO)C(=O)c2cc(NS(=O)(=O)c3cccs3)ccc2O1 | · | -8 | · | · | · | · | ·
COc1ccc(NC(=O)Nc2ccc3c(c2)C(=O)N([C@@H](C)CO)C[C@H](C)[C@@H](CN(C)Cc2ccc(C(F)(F)F)cc2)OCCCC[C@@H](C)O3)cc1 | · | 1 | · | · | · | · | ·
O=C(Nc1nc(-c2ccccn2)cs1)c1ccc(Br)s1 | 15 | · | -2 | -65 | 38* | 27* | 0
O=C(C[C@@H]1CC[C@@H]2[C@H](COC[C@@H](O)CN2C(=O)Nc2cccc(F)c2)O1)NCc1ccccc1Cl | · | -3 | · | · | · | · | ·
O=C(COC(=O)c1ccccc1[N+](=O)[O-])NC(=O)c1ccccc1 | -3 | 1 | -1 | -9 | 21* | 0 | -6
CCOc1cccc(C2C(C#N)=C(N)Oc3cc(C)[nH]c(=O)c32)c1OCC (configuration not stated) | -4 | 3 | 2 | 0 | 8 | · | ·
O=C(NNc1nc(-c2ccccc2)cs1)c1cccs1 | 3 | · | · | -10 | 33* | 49* | 11*
O=C(Nc1ccc(N2CCCCCC2)cc1)c1ccc[nH]1 | 2 | 31 | 4 | -5 | 22* | 34* | -6 | 535nm interf DR=>122
Cc1cc(=O)oc2cc(OCC(=O)NCCCn3ccnc3)ccc12 | -6 | -6 | 0 | 27 | 1 | · | ·
c1csc(-c2nnc(NC3CCCCC3)c3ccccc23)c1 | -2 | · | -4 | 19 | 21* | 0 | -11
CN1CCN(C(=O)c2cccc(-c3ccc4nncn4c3)c2)CC1 | -4 | · | · | -3 | 2 | · | ·
Cc1noc(C)c1S(=O)(=O)Nc1ccc2c(c1)C(=O)N([C@H](C)CO)C[C@@H](C)[C@@H](CN(C)C(=O)NC1CCCCC1)OCCCC[C@@H](C)O2 | · | -6 | · | · | · | · | ·
C[C@H](CO)N1C[C@H](C)[C@@H](CN(C)C(=O)CC2CC2)Oc2cc(C#CC3CC3)ccc2S1(=O)=O | · | 15 | · | · | · | · | ·
COc1ccc(N(C(=O)c2ccncc2)S(=O)(=O)c2ccc3c4c(cccc24)C(=O)N3C)cc1 | 5 | -3 | 2 | -7 | 3 | · | ·
O=C(N[C@H]1CC[C@H](CC(=O)N2CCOCC2)O[C@@H]1CO)c1ccc2c(c1)OCO2 | · | -1 | · | · | · | · | ·
C/C(=N\Nc1ccc(Cl)c(C(=O)O)c1)c1ccccn1 | 0 | 14 | -1 | -5 | 2 | · | ·
Oc1ccccc1N=Nc1ccccc1O | 2 | · | 17 | -22 | 36* | 36* | 5 | 535nm interf DR=>122
SMILES | NadD inh | ARNT TACC3 PPI | DAGLB inh | Neddylation inh | sPLA2-III inh | sPLA2 confirm | 535nm interf | others
CN1CCN(CC(O)COc2ccc(C(=O)O)cc2)CC1 (configuration not stated) | 0 | -3 | 1 | -6 | 19* | 6 | -6
CO[C@H]1CN(C)C(=O)c2ccc(NS(C)(=O)=O)cc2OC[C@@H](C)N(CC2CCCCC2)C[C@H]1C | · | -2 | · | · | · | · | ·
CN(C)c1ccc(NC(=O)Nc2ccc3c(c2)nnn3C)cc1 | -6 | -4 | 1 | 0 | 19* | 7 | -4
Cc1ccc(C(=O)Nc2cccc(C(F)(F)F)c2)cc1NC(=O)c1c[nH]c2cc(C(F)(F)F)ccc2c1=O | 18 | -8 | -1 | -104 | -1 | · | ·
NC(=S)N/N=C1\CCSc2ccc(Cl)cc21 | 23 | 4 | · | 22 | 30* | 15 | -6
O=C(Nc1ccc(N2CCCC2)cc1)c1cccc(Cl)c1 | 0 | 8 | -2 | 6 | 24* | 25* | -1
O=C(N[C@H]1CC[C@H](CCNS(=O)(=O)c2ccc(F)cc2)O[C@H]1CO)c1cnccn1 | · | -6 | · | · | · | · | ·
CCn1c(Cc2ccccc2)nnc1SCC(=O)Nc1ccc(OC)cc1 | 2 | -3 | -2 | -5 | -6 | · | ·
C[C@@H]1CCCCO[C@@H](CN(C)Cc2ccc(C(=O)O)cc2)[C@H](C)CN([C@H](C)CO)C(=O)c2cc(NC(=O)c3ccccc3)ccc2O1 | · | -1 | · | · | · | · | ·
Cc1cccc(N2CCN(C(=O)CCN3C(=S)NC(C)(C)CC3C)CC2)c1C (configuration not stated) | 2 | 6 | 2 | -3 | 28* | 12 | -14
Cc1ccc(C(=O)NNC(=S)NC(=O)c2ccco2)cc1 | 3 | 17 | 0 | -4 | 22* | 32* | -7 | 535nm interf DR=>122
COCCCOc1cc(NCc2ccccc2)c2ncn(C(C)C)c2c1 | 1 | 35 | 2 | 0 | 10 | · | ·
CCCC#Cc1cnc2c(c1)C(=O)N([C@@H](C)CO)C[C@H](C)[C@H](CN(C)C(=O)CN1CCOCC1)O2 | · | 0 | · | · | · | · | ·
N#CC1=C(N)Oc2cc3ccccc3cc2C1c1cccnc1 (configuration not stated) | 3 | -1 | 4 | -12 | -8 | · | ·
COc1ccc2nc(NNC(=O)C3COc4ccccc4O3)sc2c1 (configuration not stated) | 3 | 12 | 1 | -2 | 22* | 18 | 2
CCCCNc1c(-c2ccc(SC(C)CC)cc2)nc2ccc(Cl)cn12 (configuration not stated) | 15 | · | · | · | 23* | -8 | -7
CCOc1ccc(C(=O)NC(=S)Nc2ncccc2C)cc1[N+](=O)[O-] | -2 | 10 | -1 | -11 | 20* | 10 | -8
